The values that follow come from PubChem BioAssay AID1259370 (Center for Chemical Genomics, University of Michigan, 2018).

The whole screen tested about 94,000 compounds, of which about 680 (0.72%) were called active. No stated cut-off is given here; in the data, active means z-score above about 3.2; inactive means the rest. What follows is part of a selection rich in actives, with near analogues and random picks from the rest.

In the assay the target is M-phase inducer phosphatase 2 (Homo sapiens) + Cyclin-dependent kinase 2 (Homo sapiens) + Cyclin-A2 (Homo sapiens) (UniProt P30305+P24941+P20248). Put plainly: primary biochemical HTRF screen for inhibition of M-phase inducer phosphatase 2 binding to cyclin-dependent kinase 2/cyclin A (AID 1259370). As to conditions: HTRF CDC25B-CDK2/CyclinA binding, anti-His/anti-Flag; stronger effect = higher value. Background: In TR-FRET formats the signal depends on donor and acceptor labels being close together.
As to `CCn1c(SCC(=O)Nc2c(C)cc(C)cc2C)nc2c(c1=O)SCC2`, the z-score is -0.71 (inactive).
Turning to `CCc1cc2c(cc3c(=O)n(CC(=O)NCCCOC)nc(CC)n32)s1`, the z-score is -1.5 (inactive).
For `Cc1c(C)c2cc3c4c(oc3c(C)c2oc1=O)CCCC4` the value was 0.16 (inactive).
As for `O=C(O)c1ccc2nc(-c3ccccc3)[nH]c2c1`, the figure is -1.66 (inactive); as for `CCOC(=O)N1CCN(CC(O)COc2ccc(OC(F)(F)F)cc2)CC1` (stereo not given), 11.1 (active); as for `COC(=O)c1ccc2snnc2c1`, -0.98 (inactive).
For `COc1cccc(CNCc2ccc3c(c2)OCO3)c1` the value was 2.98 (inactive).
As for `O=C(O)CSc1nc2ccccc2c(=O)n1Cc1ccco1`, the z-score was -1.25 (inactive).
As to `COc1ccccc1-c1nnc(SCc2ccc(F)cc2)o1`, the z-score was 1.82 (inactive).
For `N#Cc1c(N)nc2c(c1-c1ccco1)CCCC2` the value was 19.4 (active); for `CC(C)c1ccc(C2c3c([nH][nH]c3=O)CC(C)(O)C2C(=O)OCc2ccccc2)cc1` (stereo not given), -1.98 (inactive).
For `Cc1cccn2c(=O)c3cc(C(=O)NCc4cccs4)n(C)c3nc12` the value was -2.17 (inactive); for `Cn1c(C(=O)N2CCC(C(=O)N3CCN(c4ccccc4)CC3)CC2)cc2sccc21`, -0.7 (inactive).
For `COc1cc(C2CC(=O)N3CN(c4ccc(Br)cc4)CSC3=C2C#N)ccc1O` (stereo not given) the value was 0.91 (inactive).
For `Cc1nc2ncnn2c(Sc2ccc(N)cc2)c1C`, the z-score was 3.58 (inactive).
For `ONC(=Nc1ccc2c(c1)OCO2)C(=Nc1ccc2c(c1)OCO2)NO` the value was 20.3 (active).
For `C=CCN1C=C(OC(=O)COc2ccccc2)c2ccccc2S1(=O)=O` the value was -2.21 (inactive).
For `Cc1cc2c(c(=O)n1CC1CCCO1)C(c1cccc(Br)c1)C(C#N)=C(N)O2` (stereo not given) the value was -0.22 (inactive).
On to `COc1cccc(CC2C(=O)Nc3ccccc32)c1OC` (stereo not given), for which the z-score is -0.98 (inactive).
As for `COC(=O)C1=C(OC(=O)COc2ccccc2)c2ccccc2S(=O)(=O)N1C`, the figure is -1.66 (inactive).
